Screening data: PubChem, several laboratories
GDH-TPI inh: GDH-TPI coupling enzyme inhibitors, primary screen, artefact control for M. tuberculosis FBA inhibitor project, biochemical, absorbance, full deck; GDH-TPI coupled enzyme counterscreen, NADH absorbance; inhibition, % at 4.8 µM; 1.2% of 360,000 active; AID 588335, 2011; in the data active = inhibition above about 30%;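 also: 0% = DMSO wells and 100% = wells lacking the enzyme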
BoNT A protease: BoNT/A light chain protease inhibitors, primary screen, biochemical, flow cytometry, MLPCN library. Botulinum neurotoxin type A light chain protease (Clostridium botulinum A str. ATCC 3502). multiplex microsphere protease substrate cleavage. inhibition, % at 10 µM. 0.17% of 360,000 active; also: plate controls were buffer without enzyme for full effect and enzyme alone for no effect
Anthrax LF inh2: Bacillus anthracis LF protease inhibitors, primary screen, biochemical, multiplex microsphere, MLPCN library; AID 588501, 2011; multiplex microsphere protease cleavage assay; 0.12% of 360,000 active; Lethal factor (Bacillus anthracis), P15917; inhibition, % at 10 µM; also: plate controls were buffer without enzyme for full effect and enzyme alone for no effect
BoNT-F LC inh: BoNT/F light chain protease inhibitors, primary screen, biochemical, flow cytometry, MLPCN library. AID 588497, 2011. Multiplex microsphere protease cleavage assay. inhibition, % at 10 µM. Botulinum neurotoxin type F light chain protease (Clostridium botulinum). 0.22% of 360,000 active; in the data active = inhibition above about 35%, passing the limit was not always enough; inconclusive = no clear call, values can overlap the other calls; also: plate controls were buffer without enzyme for full effect and enzyme alone for no effect
Mtb FBA inh: Mtb FBA enzyme inhibitors, primary screen, biochemical, fluorescence, strain H37Rv. purified M. tuberculosis FBA, fluorescence read-out. inhibition, % at 1 µM. 2.3% of 360,000 active. Fructose-bisphosphate aldolase (Mycobacterium tuberculosis (strain ATCC 25618 / H37Rv)), …; in the data active = inhibition above about 27%;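 also: 0% = vehicle and 100% = reference inhibitor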
Target sequence (P9WQA3 whole entry, looked up): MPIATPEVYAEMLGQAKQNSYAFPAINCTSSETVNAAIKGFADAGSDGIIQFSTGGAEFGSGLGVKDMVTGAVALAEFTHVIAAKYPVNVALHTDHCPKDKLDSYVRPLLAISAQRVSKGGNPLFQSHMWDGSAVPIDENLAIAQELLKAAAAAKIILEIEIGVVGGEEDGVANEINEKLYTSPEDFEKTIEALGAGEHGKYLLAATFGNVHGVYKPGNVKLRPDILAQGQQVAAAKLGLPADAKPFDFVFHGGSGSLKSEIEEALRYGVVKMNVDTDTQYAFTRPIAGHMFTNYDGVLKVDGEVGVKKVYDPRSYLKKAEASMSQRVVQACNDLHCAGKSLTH
Bead autofluor: counter-screen for toxin protease inhibitors: compound fluorescence; fluorescence intensity (concentration not given with the values); 3.1% of 360,000 active; compound autofluorescence counterscreen, microsphere flow cytometry; stronger effect = higher value; in the data active = fluorescence intensity above about 16000; inconclusive = no clear call, values can overlap the other calls
* = called active by the depositor; ? = inconclusive; + = active, no number. An excerpt weighted towards active compounds, which were near 6.6% of everything screened. Rule as the data show it, unless noted: active = inhibition above about 30%; inconclusive = no clear call, values can overlap the other calls; inactive = below that.

SMILES | GDH-TPI inh | BoNT A protease | Anthrax LF inh2 | BoNT-F LC inh | Mtb FBA inh | Bead autofluor
FC(F)(F)c1cc(-c2ccco2)nc(-n2nnc3ccccc32)n1 | 13.7 | 1.8 | -3.7 | 2.0 | 2.8 | 15373
COc1ccc(-n2c(N)c(C(=O)NCc3ccco3)c3nc4ccccc4nc32)cc1OC | 11.2 | 2.4 | -0.8 | 1.9 | 5.4 | 2214
C=CCn1c(NC(=O)c2ccco2)nc2ccccc21 | 34.7* | 0.4 | -2.5 | -0.4 | -0.3 | 5938
O=C(Nc1ccc(S(=O)(=O)N2CCOCC2)cc1)c1c(F)cccc1F | -12.8 | 0.4 | -6.8 | -6.3 | -1.2 | 3720
Cc1sc2nc(SCC(=O)NCCO)n(C)c(=O)c2c1C | 24.3 | ? | -10.5 | 0.2 | -1.8 | 21991*
Cc1ccc(N(C(=O)Cn2nnc(-c3ccc(F)cc3)n2)C(CC(C)C)C(=O)NCC2CCCO2)cc1 (stereo unspecified) | 9.7 | -0.8 | 0.0 | -3.7 | 0.7 | 23138*
CC1(C)CC(NC(=O)C2CCN(S(=O)(=O)c3ccc(Cl)c(C(F)(F)F)c3)CC2)CC(C)(C)N1 | 4.2 | 0.4 | -4.6 | -7.4 | 0.5 | 3882
O=C(Nc1ccccc1)N1CCN(c2nc3ccccc3s2)CC1 | 0.0 | 2.2 | -1.1 | 2.8 | 1.1 | 21122*
O=C(c1ccccc1)c1n[nH]c(-c2ccccc2)cc1=O | 2.9 | -0.2 | 3.9 | -1.5 | 0.7 | 5241
CCCCN(C(=O)CSCc1c(C)noc1C)c1c(N)n(CCCC)c(=O)[nH]c1=O | 4.3 | 1.0 | 1.4 | -13.4 | -3.0 | 5351
CC(C)c1ccc(CN(C(=O)C2COc3ccccc3O2)C2CCS(=O)(=O)C2)cc1 (stereo unspecified) | 7.0 | -0.9 | -5.1 | -5.4 | -0.5 | 16571*
Cc1cccc[n+]1CC(=O)Nc1ccccc1 | -5.1 | 0.9 | 15.1 | 36.7* | -0.4 | 4187
Cc1ccc(CC2C(=O)N(c3nc(C)cc(C)n3)C(=O)C2C)cc1 (stereo unspecified) | -5.4 | -0.4 | 3.1 | 2.6 | -1.8 | 4275
CN1CCCN(S(=O)(=O)c2cccc(C(F)(F)F)c2)c2nc3ccccc3nc21 | 6.0 | 5.9 | -1.8 | -4.2 | 6.8 | ?
Cc1ccc(-c2cn(S(=O)(=O)c3ccc(C)cc3)nc2N)cc1 | -3.1 | -2.2 | -0.1 | -4.7 | 0.9 | 24762*
COc1ccc2cc3c(N)nn(C(=O)c4ccccc4Cl)c3nc2c1 | 35.8* | 0.0 | -3.5 | -4.3 | -4.8 | 3696
O=C(O)CC(NS(=O)(=O)c1ccc(Br)cc1)c1ccco1 (stereo unspecified) | 0.4 | 2.3 | -1.0 | 16.1 | 0.2 | 12513
COc1cc(C2Nc3ccc4ccccc4c3C3=C2C(=O)CC(C)(C)C3)ccc1OCC(=O)O (stereo unspecified) | 1.5 | -0.3 | -0.4 | 7.8 | 121.3* | 3383
Cc1c(NC(=O)COc2cccc(Br)c2)c(=O)n(-c2ccccc2)n1C | 4.0 | -0.6 | 10.3 | 2.1 | 1.8 | 2936
O=CNc1cc(-c2ccsc2)cn2c(-c3ccccc3)cnc12 | 8.0 | 1.0 | 5.3 | -1.4 | -1.2 | 4018
CN(c1ccccc1C(=O)N1CCCC1)S(C)(=O)=O | 10.1 | -1.2 | -7.0 | ? | 6.5 | 4702
Cc1cc(S(=O)(=O)Nc2cccc(C(=O)O)c2)c(C)c(S(=O)(=O)c2ccc(Cl)cc2)c1 | -3.0 | 5.0 | 1.7 | 0.1 | 1.3 | 3561
Cc1nn(C)c(C(=O)Nc2ccc3c(c2)OCO3)c1[N+](=O)[O-] | 1.0 | 1.7 | -0.8 | -0.7 | 0.6 | 5675
CCNC(=S)NNC(=O)c1ccc(OC(F)F)cc1 | 14.2 | -0.2 | -2.2 | 1.8 | 1.3 | 23106*
CC(=O)Cc1nsc(NC(=O)c2ccc(-c3cc(C(F)(F)F)ccc3Cl)o2)n1 | 27.9 | 1.5 | -5.0 | 0.8 | 1.6 | 15647
C=C(C)C1CC=C(C)/C(=N/NC(=O)COc2ccc(C)cc2)C1 (stereo unspecified) | -16.0 | 2.3 | 0.2 | 1.8 | 2.1 | 21182*
CCCn1c(SCC(=O)c2cc(OC)ccc2OC)nc2c1c(=O)n(C)c(=O)n2C | -12.7 | -1.7 | -1.4 | -2.4 | -0.7 | 21330*
COc1ccc(-c2[nH]ncc2CN(CCO)Cc2cccs2)c(F)c1 | -2.5 | 0.0 | -0.9 | -1.2 | 4.5 | 3844
COc1ccc(/C=N/n2cnnc2)cc1COc1ccccn1 | -1.9 | -1.1 | -1.2 | -0.9 | -1.3 | 23503*
